Screens as filed in PubChem BioAssay.
LmPK inh = inhibitors of Leishmania mexicana pyruvate kinase | purified LmPK, Kinase-Glo ATP luminescence, 1 h | Potency, µM (highest dose often 57.5 µM), for the others: top-dose activity change, negative = inhibition, actives largely listed as inhibitors | actives 0.37% (n = 290,000); also: potency is read from the fitted curve at half-maximal effect; % is scaled to controls: 0 for no effect and ±100 for the full control effect
Target sequence (Q27686 whole entry, looked up): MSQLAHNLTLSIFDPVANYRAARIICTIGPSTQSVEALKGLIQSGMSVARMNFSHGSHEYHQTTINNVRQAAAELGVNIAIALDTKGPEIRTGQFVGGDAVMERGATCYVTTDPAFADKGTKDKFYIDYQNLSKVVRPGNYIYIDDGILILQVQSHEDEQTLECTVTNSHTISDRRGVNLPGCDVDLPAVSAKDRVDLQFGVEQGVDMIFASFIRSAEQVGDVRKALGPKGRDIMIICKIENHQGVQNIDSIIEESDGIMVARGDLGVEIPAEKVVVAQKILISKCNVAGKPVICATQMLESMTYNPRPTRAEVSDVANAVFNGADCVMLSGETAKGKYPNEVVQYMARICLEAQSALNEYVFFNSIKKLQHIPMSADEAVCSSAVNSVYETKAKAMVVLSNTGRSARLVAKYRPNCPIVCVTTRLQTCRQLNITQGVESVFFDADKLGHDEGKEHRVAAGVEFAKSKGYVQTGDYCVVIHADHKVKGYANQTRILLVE
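Purified LmPK (0.1 nM) with 0.5 mM PEP and 0.1 mM ADP in imidazole buffer pH 7.2 with MgCl2/KCl, 1 h at room temperature. ATP formed was read by luciferase luminescence and normalized to no-enzyme and uninhibited controls.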
Pf growth 48h = inhibits P. falciparum growth in the first generation, 48 h; P. falciparum luciferase growth in erythrocytes, 48 h; Potency, µM (doses to about 28.7 µM), without a hit: top-dose activity change, negative = inhibition, hits mostly inhibitors; actives 5.9% (n = 310,000); also: potency is read from the fitted curve at half-maximal effect; % is scaled to controls: 0 for no effect and ±100 for the full control effect
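First compound was added to culture medium, then infected red cells at 0.1% parasitemia and 2% hematocrit (final). After incubation at 37 C under 5% CO2, luciferase detection reagent was dispensed and light output recorded.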
Pf growth 96h = P. falciparum growth inhibition at 96 hour, primary screen for plastid delayed-death inhibitors | P. falciparum luciferase reporter growth, 96 h | Potency, µM (titrated, usually from 28.7 µM), for inactives: top-dose activity change, negative = inhibition, usual class: inhibitors | actives 6.9% (n = 320,000); also: potency is read from the fitted curve at half-maximal effect; % is scaled to controls: 0 for no effect and ±100 for the full control effect
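Luminescence readout: decreased luciferase signal marks inhibited growth of reporter-expressing P. falciparum in infected red cells (2% hematocrit, 0.05% parasitemia final), exposed to compound two generations (96 h, 37 C, 5% CO2).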
Cycloheximide cs = counter-screen hit for Shiga toxin inhibitors, cycloheximide. cell reporter, cycloheximide protein synthesis inhibition counterscreen. max response, %. actives 12% (n = 300,000). AID 2314; in the data active = max response mostly above about 13%, no sharp cut-off; inactive = mostly below about 14%; also: read at 38.3 µM for the half of the compounds with a filed dose; 0% is about no effect
Shiga inhibitor = Shiga toxin inhibition. Vero cells, Shiga toxin protein synthesis inhibition reporter. inhibition, % at 38.7 µM. actives 9.2% (n = 290,000). AID 2315; in the data active = inhibition mostly above about 28%, no sharp cut-off; inactive = mostly below about 43%; also: 0% is about no effect
Starred values were filed as active, the others as inactive; ? = inconclusive; / = not tested or not shown; [ ] = another dose, or the depositor's remark. Only some compounds are listed: those with a hit (about 22% of all), similar ones and a draw of the others. Unless noted, calls follow the shape of the dose curve; as a rule, active = well fitted inhibition curve with a large enough effect; inconclusive = small, poorly fitted or top-dose-only effect, or another doubt; inactive = no such curve, though single readings can be large or run the other way.

SMILES	LmPK inh	Pf growth 48h	Pf growth 96h	Cycloheximide cs	Shiga inhibitor
NC(=O)CC(NC(=O)c1ccccc1)c1ccc(NC2CCCCCCC2)c([N+](=O)[O-])c1 (centres undefined)	2%	10%	-98%	1	-2
Cc1ccc(N(CC(=O)NCc2ccccc2)C(=O)CCC(=O)Nc2ccccn2)c(C)c1	0%	?	16%	-5	-6
CN1CCN(C(=O)c2ccc3c(Cl)c4c(nc3c2)CCCC4)CC1	-3%	-30%	13µM*	15	28
O=C(NCc1ccccn1)C(=O)N/N=C/c1ccccc1O	1%	?	-2%	1	-7
O=C(OCc1ccc(Br)cc1F)c1cc2ccccc2oc1=O	4%	7%	2%	8	3
COc1cccc(NC(=O)c2ccccc2N2C(=O)C3C4C=CC(C5CC45)C3C2=O)c1 (centres undefined)	3%	-9%	-31%	-1	-7
CCc1ccc(C(=O)c2cnc3ccc(OC)cc3c2N2CCN(CC)CC2)cc1	2%	-27%	36%	-3	-4
COc1ccc(-c2csc(NC(=O)CSc3nc(SC)ns3)n2)cc1	4%	12%	33%	39*	57*
CCOc1ccc(NC(=O)C(CC(=O)O)Cc2ccc(C)cc2)cc1 (centres undefined)	-1%	19%	-20%	-3	-5
COc1ccccc1-c1cc(C(=O)N2CCCc3ccccc32)no1	3%	42%	?	60*	72*
CCN(CC)CCNCC(O)(c1ccc(Cl)cc1)c1ccc(Cl)cc1	2%	?	12µM*	-3	-18
CCOC(=O)C1CCN(c2nnc(N3CCCC3=O)s2)CC1	-10%	58%	0.83µM*	23*	43*
N/C(=N\OC(=O)CCc1ccccc1)c1ccc(Br)cc1	-5%	19%	0%	38*	71*
COc1ccccc1-c1c(C)nn2c(C)cc(C)nc12	1%	-8%	13µM*	-2	-3
CCSc1nnc(NS(=O)(=O)c2ccc(C)cc2)s1	2%	-5%	-9%	-4	-4
CCOC(=O)C1CCCN(C/C(O)=C(\C#N)c2nc(-c3ccc(Cl)cc3)cs2)C1 (centres undefined)	2%	-4%	/	-2	-3
CC(=O)c1ccc(NC(=O)Cc2cccs2)cc1	-1%	191%	1%	28*	/
NS(=O)(=O)c1ccc(NC(=O)/C=C/c2ccc(S(=O)(=O)NCc3ccco3)cc2)cc1	-2%	0%	?	6	-12
Cc1nc(CC(=O)c2ccc(O)cc2O)cs1	-1%	7%	39%	12	30
COc1ccccc1NC(=O)Nc1ccc(F)c(F)c1	?	?	16%[5.75 µM]	66*	81*
Clc1ccc(-c2noc(COc3ccccc3)n2)cc1	-3%	55%	27%	-2	24
COc1ccc(C2=NOC(C(=O)Nc3ccc(C(C)=O)cc3)C2)cc1OC (centres undefined)	-1%	-14%	137%	29*	75*
Cc1c(C(=O)N2C[C@@H](C)O[C@@H](C)C2)oc2c(F)cccc12	2%	?	-5%	40*	70*
SC(COCc1ccccc1)CN1CCN(Cc2ccc3c(c2)OCO3)CC1 (centres undefined)	4%	?	8.3µM*	-4	-10
Cc1noc(C)c1C(=O)Nc1cccc(S(=O)(=O)N2CCOCC2)c1	/	14%	-26%	/	/
SMILES	LmPK inh	Pf growth 48h	Pf growth 96h	Cycloheximide cs	Shiga inhibitor
CO/N=C(/C(=O)N[C@@H]1C(=O)N2C(C(=O)O)=C(COC(N)=O)CS[C@H]12)c1ccco1	/	15µM*	17µM*	/	/
C/C(=N\NC(=O)C(C)n1nc(C)c([N+](=O)[O-])c1C)c1ccccc1O (centres undefined)	4%	9.3µM*	?	5	-20
CCOc1ccc2nc(NC(=O)C3CCN(S(=O)(=O)c4cnc[nH]4)CC3)sc2c1	7%	/	?	-2	-2
CCN(CC)C(=O)c1sc2nc(N3CCOCC3)c3c(c2c1N)CCCC3	-24%	?	/	-4	-18
O=C(CNC(=O)c1ccccc1Cl)N/N=C/c1ccc2c(c1)OCO2	0%	29%	39%	14	15
Cc1cc(-c2ccccc2)nc(N/N=C/c2ccc(O)cc2O)n1	-1%	?	-11%	23*	91*
CCN(CC)S(=O)(=O)c1ccc(N2CCCCC2)c(NC(=O)C2CCN(C(=O)c3ccc(F)cc3)CC2)c1	/	12µM*	9.3µM*	/	/
FC(F)(F)c1ccc(-c2noc(CN3CCCN(C4CCCCC4)CC3)n2)cc1	-6%	?	9.3µM*	-1	-15
CO[C@H](C(=O)[C@@H](O)[C@@H](C)O)C1Cc2cc3cc(O[C@H]4C[C@@H](O[C@H]5C[C@@H](O)[C@H](O)[C@@H](C)O5)[C@@H](O)[C@@H](C)O4)c(C)c(O)c3c(O)c2C(=O)[C@H]1O[C@H]1C[C@@H](O[C@H]2C[C@@H](O[C@H]3C[C@](C)(O)[C@H](O)[C@@H](C)O3)[C@H](O)[C@@H](C)O2)[C@H](O)[C@@H](C)O1 (some centres undefined)	/	0.048µM*	0.034µM*	/	/
CCN1CCN(c2nc3c(c(=O)[nH]c(=O)n3C)n2CCSc2nc3ccccc3s2)CC1	-1%	/	22%	-1	-18
N/C(=N\OC(=O)Cc1ccccc1[N+](=O)[O-])c1cccnc1	0%	-8%	76%	11	43
O=S1(=O)NC(CC2=CCCCC2)C2CCCCC2O1 (centres undefined)	-1%	7%	-4%	-3	-4
O=C(NCc1cccnc1)c1ccc(-c2cccc(Cl)c2Cl)o1	1%	-20%	18%	12	16
Cc1csc2nc(CNC(=O)c3ccco3)cn12	3%	100%	-9%	35*	56*
Cn1nc(C(=O)Nc2ccccc2N2CCCC2)c2ccccc2c1=O	1%	?	84%	0	-7
CCOC(=O)N1CCN(C(=O)Cc2ccccc2OC)CC1	0%	1%	?	-2	-3
Cn1cnnc1SCCC(=O)Nc1ccc(Cl)cc1	2%	31%	16%	1	12
COc1ccc(C(c2nnnn2Cc2cccs2)N2CCN(c3ccccc3F)CC2)cc1OC (centres undefined)	4%	2.3µM*	/	10	58
Cc1cccc2nc(-c3cccc(NC(=O)c4ccc(Cl)cc4)c3)cn12	1%	?	-2%	7	-2
CC(C)OC(=O)c1c2nc3ccccc3nc2n2c1[nH]c(=O)c1ccccc12	0%	0%	6.6µM*	-3	-8
Brc1ccc(C2=NC(Cc3ccccc3)CO2)cc1 (centres undefined)	-3%	140%	116%	52*	77*
Cc1ccc(C(=O)COC(=O)c2cc(=O)[nH]c3ccccc23)cc1C	-4%	34%	-5%	24*	150*
Cc1cc(C)c(C)c(S(=O)(=O)NCCCn2ccnc2)c1C	-2%	?	6.6µM*	-5	/
Cn1c(COc2ccccc2)nnc1SCC(=O)Nc1ccc(N2CCOCC2)c(Cl)c1	-4%	?	4.1µM*	13	14
Cc1cc(N/N=C/c2cccc(F)c2)nc(NCc2ccccc2)n1	-6%	?	?	20*	65*
